High-throughput results deposited in PubChem BioAssay by National Center for Advancing Translational Sciences (NCATS).
KB-V1 MDR tox = KB-V1 MDR subline cytotoxicity | KB-V1 MDR cells viability, CellTiter-Glo, 72 h | Potency, µM (titrated, usually from 46.1 µM), usual class: cytotoxic | 400,000 tested, 3.4% active; note: potency is the fitted concentration of half-maximal effect; % is set by controls: 0 for no effect and ±100 for the full control effect; nearly all actives have a fitted effect of over 60% in size
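KB-V1 cells (P-gp-expressing MDR subline of KB-3-1) in phenol-red-free DMEM with 10% FBS were exposed to library compounds over a concentration series for 72 h at 37 degrees C. Viability read by CellTiter-Glo luminescence; concentration-effect curves fitted after normalization.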
DRD3 antagonist = blocks the human D3 dopamine receptor | 360,000 tested, 2.5% active | P35462 | D3R cells, DiscoveRx beta-arrestin luminescence, antagonist mode; hits give low values | AID 652054 | max response, negative = inhibition, %; in the data active = max response below about -50%; inconclusive = no clear call, values can overlap the other calls; note: % is set by controls: 0 for no effect and ±100 for the full control effect
Target sequence (P35462 whole entry, looked up): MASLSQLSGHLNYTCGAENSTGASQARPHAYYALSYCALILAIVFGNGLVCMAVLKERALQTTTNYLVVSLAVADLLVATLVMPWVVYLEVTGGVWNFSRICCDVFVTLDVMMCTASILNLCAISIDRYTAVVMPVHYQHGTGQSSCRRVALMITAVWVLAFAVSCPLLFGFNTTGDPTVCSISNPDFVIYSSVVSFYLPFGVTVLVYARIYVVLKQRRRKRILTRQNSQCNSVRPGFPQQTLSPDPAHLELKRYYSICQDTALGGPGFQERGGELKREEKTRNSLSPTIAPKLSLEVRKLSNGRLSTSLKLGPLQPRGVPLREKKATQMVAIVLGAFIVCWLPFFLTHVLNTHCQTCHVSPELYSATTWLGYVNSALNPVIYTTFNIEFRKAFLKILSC
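Cells expressing the human receptor were seeded at 1500 cells/well, incubated overnight at 37 degrees C in 5% CO2, then exposed to library compounds with dopamine controls for 90 minutes at 37 degrees C before luminescent detection.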
SW480 rereplic = induces DNA re-replication in SW480 colon adenocarcinoma cells; Potency, µM (titrated, usually from 46.1 µM), for the others: top-dose re-replication activation, usual class: activators; AID 624297; SW480 DNA re-replication, Hoechst DNA content imaging, 48 h; 340,000 tested, 1.8% active; note: potency is the fitted concentration of half-maximal effect; % of control where 0% means no effect; nearly all actives have a fitted effect of over 55% in size
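Readout is total intensity of Hoechst-stained nuclei, excited at 405 nm and collected at 500-530 nm. Compound treatment lasted 48 hr at 37 C in 5% CO2 before staining.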
KB-3-1 tox = kills parental KB-3-1 adenocarcinoma cells | KB-3-1 viability, CellTiter-Glo ATP luminescence, 72 h | Potency, µM (top dose mostly 46.1 µM), usual class: cytotoxic | 400,000 tested, 1.4% active; note: potency is the fitted concentration of half-maximal effect; % is set by controls: 0 for no effect and ±100 for the full control effect; nearly all actives have a fitted effect of over 60% in size
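Cells are dispensed, compounds pinned in, plates held at 37 °C for 72 h, then CellTiter-Glo is added and luminescence read after 10 minutes. Cell line: parental KB-3-1 in phenol-red-free DMEM, 10% FBS.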
MCF10A rereplic = DNA re-replication induction in MCF 10a cells | MCF 10A DNA re-replication, Hoechst nuclear intensity, 48 h | Potency, µM (series often up to 46.1 µM), without a hit: at the highest dose activity, positive = re-replication, hits mostly activators | 350,000 tested, 2.9% active; note: potency is the fitted concentration of half-maximal effect; % of control where 0% means no effect; nearly all actives have a fitted effect of over 50% in size
DRD3 agonist = activates the human D3 dopamine receptor; D3R DiscoveRx beta-arrestin cells, luminescence, 90 min; max activation, %; 410,000 tested, 0.58% active; in the data active = max activation above about 30%; note: 0% is about no effect
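Cells at 1500/well, incubated overnight, then treated with pinned compounds (dopamine as control) for 90 min at 37 degrees C. DiscoveRx reagent added for 30 - 60 minutes at room temperature; luminescence read.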
* hit, by the source's call; i = inactive; ? = inconclusive; . = no result shown. Shown are actives, neighbours in structure and some others; about 8.9% of the full set was active somewhere. Unless noted, calls come from the whole dose curve; as a rule, active = well fitted curve in the direction sought with a large enough effect; inconclusive = small, poorly fitted or top-dose-only effect, or another doubt; inactive = no such curve, though single readings can be large; an effect the other way counts as inactive or inconclusive.

SMILES	KB-V1 MDR tox	DRD3 antagonist	SW480 rereplic	KB-3-1 tox	MCF10A rereplic	DRD3 agonist
CCOC(=O)c1cc2c(=O)n3cccc(C)c3nc2n(Cc2ccco2)c1=NC(=O)c1cccnc1	i	7.8	?	i	5.4%	-0.6
CCCCc1c(C)c(C#N)c2nc3ccccc3n2c1NCCN(C)C	i	-17.8	?	i	23.1µM*	-2.3
CCOC(=O)c1ccc(NC(=O)Cn2cnc3sc(C(=O)OCC)c(C)c3c2=O)cc1	i	.	.	i	.	3.0
FC(F)(F)c1nc(N2CCCC2)ncc1-c1nnnn1-c1ccc(Cl)cc1	14.6µM*	-12.3	7.6%	?	?	-2.6
CCCNC(=O)C1(C)CCCN(C(=O)c2ccc3c(c2)CCO3)C1 (stereo unspecified)	i	40.7	.	i	.	3.5
S=C(NCCSCc1c(Cl)cccc1Cl)Nc1ccccc1	20.6µM*	-26.5	2.0%	?	?	-6.3
O=C(CSc1nc2ccccc2c(=O)n1CCCN1CCOCC1)NC12CC3CC(CC(C3)C1)C2	9.2µM*	1.0	-22.6%	i	?	0.0
CN(C)/C=N/c1[nH]ncc1C#N	i	8.9	-0.4%	i	9.1%	4.2
Cc1cccn2c(=O)c3cc(C#N)c(=NC(=O)c4ccccc4)n(Cc4ccco4)c3nc12	?	2.6	7.31µM*	i	2.31µM*	-5.8
O=C1CCCN1c1ccc(S(=O)(=O)N2CCN(c3ccccc3)CC2)cc1	i	2.2	-2.5%	i	-4.5%	-2.3
COC(=O)c1sc(NC(=O)CCCn2nc([N+](=O)[O-])cc2C)c(C(=O)OC)c1C	0.92µM*	-1.9	0.3%	i	3.9%	7.6
CSc1ccc(C(=O)C2CCCN(C(=O)Cc3nonc3C)C2)cc1 (stereo unspecified)	i	-84.2*	2.6%	i	-1.5%	16.0
Cc1c(C(=O)NCc2ccc(C(C)C)cc2)sc(=O)n1Cc1cccc(F)c1	i	-6.1	.	i	.	3.2
O/N=C(/C[n+]1ccsc1)c1ccc(I)cc1	i	.	.	i	.	.
COc1ccc(CN2CCN(Cc3cc(=O)oc4cc(C)ccc34)CC2)c(OC)c1OC	i	-8.4	10.2%	i	6.51µM*	-12.0
CN(C)c1ccc(Nc2ccc([N+](=O)[O-])cn2)cc1	i	-59.7*	?	i	3.6%	-8.9
COc1ccc(C2=CC3=C(Br)C(=O)C(C)(OC(=O)c4cccs4)C(=O)C3=CO2)cc1 (stereo unspecified)	i	-54.6*	-46.5%	i	-36.7%	10.3
O=C(Oc1ccc(Cl)c2cccnc12)N1CCOCC1	i	13.3	-3.6%	i	0.5%	0.5
CC(C)C(c1nnnn1C1CCCC1)N1CCc2ccccc21 (stereo unspecified)	i	15.6	-2.3%	i	1.0%	-0.7
COc1ccc(-c2c(C)c3ccc(O)c(CN4CCCCC4)c3oc2=O)cc1OC	i	.	.	i	.	-6.5
O=C(CN1C(=O)C2C3C=CC(C3)C2C1=O)OCC(=O)c1ccc(Cl)c([N+](=O)[O-])c1 (stereo unspecified)	i	-69.5*	?	i	?	-30.4
NNC(=O)c1cc(-c2cccs2)nc2ccccc12	i	0.0	?	i	?	-15.7
Cc1cc(SCC(=O)NCc2ccccc2Cl)nc(=O)[nH]1	i	.	.	i	.	-5.9
CSc1ncccc1C(=O)OCC(=O)c1ccc(S(=O)(=O)N2CCCCC2)cc1	23.1µM*	-29.2	-3.5%	i	3.9%	-1.2
Cn1nnnc1SCCCNCc1cc(Cl)ccc1OCc1ccccc1F	i	.	.	i	.	-22.6
SMILES	KB-V1 MDR tox	DRD3 antagonist	SW480 rereplic	KB-3-1 tox	MCF10A rereplic	DRD3 agonist
CCSc1cc(C2C(C#N)=C(N)OC(C)=C2C(=O)OC)c(C)o1 (stereo unspecified)	i	-67.2*	-0.4%	i	15.7%	-1.3
COc1ccc(CN2CCN(Cc3ccc(C)cc3)CC2)c(OC)c1	i	-50.4*	-0.2%	i	?	-38.4
CC1CCN(S(=O)(=O)c2ccc3[nH]ccc3c2)CC1	.	.	.	.	.	-13.0
COC(=O)C1=C(C)NC(=O)NC1c1ccc(OC)c(OC)c1 (stereo unspecified)	?	-19.8	.	i	.	-3.9
CC(=O)N=c1c(C#N)cc2c(=O)n3ccccc3nc2n1Cc1ccccc1	i	4.8	5.8µM*	i	8.2µM*	5.5
c1ccc(Nc2scc(-c3ccccc3)[n+]2Cc2ccco2)cc1	?	27.9	-6.1%	?	4.7%	-13.5
COc1ccccc1Cn1c(CNS(=O)(=O)c2ccc(Cl)s2)nc2cccnc21	.	.	.	.	.	-4.4
Cc1ccc(C2C(C(=O)c3cc4ccccc4o3)=C(O)C(=O)N2CCN2CCOCC2)o1 (stereo unspecified)	i	-55.8*	-0.2%	i	1.3%	-9.7
O=C(CN1C(=O)/C(=C/c2ccc(C(F)(F)F)cc2)Sc2ccccc21)NCCCN1CCOCC1	i	-20.8	?	i	20.6µM*	-4.5
Cc1ccc(Nc2nc(N)nc(N)c2N=O)cc1Cl	i	.	.	.	.	.
COc1ccc(C(=O)NCC(=O)N/N=C/c2cccc(OC(=O)c3ccco3)c2)cc1OC	?	2.8	-7.0%	i	3.26µM*	8.4
COc1cc(CN2CCCCCC2)cc(OC)c1OC	i	?	0.2%	i	0.3%	-16.1
CC1CCCN(S(=O)(=O)c2ccc(NC(=O)c3nc(SC(C)C)ncc3Cl)cc2)C1 (stereo unspecified)	i	.	.	i	.	-8.4
NC1=NC(S)C2N=CN=C2N1 (stereo unspecified)	.	.	18.5%	.	?	.
CC1(C)Cc2cccc(OCC(O)CN3CCN(c4ccccn4)CC3)c2O1 (stereo unspecified)	?	0.0	-5.3%	i	9.5%	10.0
Cc1ccc(-n2c(-c3ccccc3)c[n+]3c2CCC3)cc1	?	2.3	1.5%	3.66µM*	12.1%	-11.1
COc1ccc(NC(=O)CN(Cc2ccccc2)S(=O)(=O)c2ccc(C)cc2)cc1Cl	?	.	.	i	.	-9.1
CC(=O)c1ccccc1C(=O)N1CCC(n2nccc2NC(=O)C2CC2)CC1	?	1.5	-7.5%	i	0.8%	5.7
CC(C)c1ccc(NC2(C#N)C(=O)Nc3ccccc32)cc1 (stereo unspecified)	i	-53.5*	-3.0%	i	5.1%	-6.5
